A short description of test [1]: Nuclear factor erythroid 2-related factor 2/antioxidant responsive element (Nrf2/ARE) small molecule agonists: qHTS cell viability counter screen in human keratinocytes (AID 1919968; active = well fitted curve in the direction sought with a large enough effect in the repeat runs; an effect the other way counts as inactive or inconclusive; also: nearly all actives have a fitted effect of over 55% in size; also: potency is read from the fitted curve at half-maximal effect). The gist of the method: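 Seed 1,500 KeratinoSens cells per well, then incubate 5 h at 37 C/5% CO2. Add compounds in DMSO and incubate 23 h. Add CellTiter-Fluor, wait 1 h and read fluorescence.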
On the technique in general: Quantitative high-throughput screening tests each substance at several concentrations.

Test [2] is described as follows: Nuclear factor erythroid 2-related factor 2/antioxidant responsive element (Nrf2/ARE) small molecule agonists: luciferase reporter gene qHTS assay in human keratinocytes (AID 1919969). Also: nearly all actives have a fitted effect of over 35% in size. Also: potency is read from the fitted curve at half-maximal effect.
The target of test [3] is Gonadotropin-releasing hormone receptor (Homo sapiens) (UniProt P30968). Kind of test: Human gonadotropin-releasing hormone receptor (GnRHR) small molecule agonists, calcium flux assay in GnRHR-HEK293 cells (AID 1920063). Also: nearly all actives have a fitted effect of over 35% in size. The essentials:
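Cells: HEK293 stably expressing human GnRHR. Steps: overnight (18 h) culture, 1 h calcium dye loading at 37 C, compound addition, kinetic fluorescence read at 480/540 nm. Each compound tested at 15 concentrations in triplicate.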

Test [4] deals with KiSS-1 receptor (Homo sapiens) (UniProt Q969F8). Kind of test: Human kisspeptin (KISS1R) small molecule agonists, calcium flux assay in KISS1R-HEK293 cells (AID 1920064; active = well fitted curve in the direction sought with a large enough effect in the repeat runs; an effect the other way counts as inactive or inconclusive). The gist of the method:
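Cells plated and incubated 18 h; dye added, 1 h at 37 C; compounds in DMSO pinned in; signal read at 480/540 nm every second for 3 min. Each compound tested at 15 concentrations in triplicate.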
Background: Calcium flux is commonly read through the fluorescence of an indicator in the cells.

Test [5] in a line: p53 small molecule agonists, cell-based qHTS assay with human liver microsomes (AID 1963577).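 Also: p53 response element beta-lactamase reporter cells with liver microsomes plus NADPH.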 The essentials: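 Metabolically competent format: test substances, human liver microsomes and NADPH (both 0.5 mg/mL final) incubated with p53RE-bla cells 16 h at 37 C. Beta-lactamase reporter signal then quantified by fluorescence.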
Test [6] is described as follows: p53 small molecule agonists, cell-based qHTS assay with human liver microsomes: qHTS cell viability counter screen (AID 1963579). Also: nearly all actives have a fitted effect of over 45% in size. Also: potency is read from the fitted curve at half-maximal effect. The gist of the method:
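Tox21 library compounds, delivered from DMSO stocks, were tested on p53RE-bla cells together with 0.5 mg/mL human liver microsomes and 0.5 mg/mL NADPH (final) over 16 h at 37 C; CellTiter-Glo luminescence served as the cytotoxicity measure.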

A short description of test [7]: p53 small molecule agonists, cell-based qHTS assay with rat liver microsomes: qHTS cell viability counter screen (AID 1963580). Also: nearly all actives have a fitted effect of over 45% in size. Also: potency is read from the fitted curve at half-maximal effect. The gist of the method: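 Intracellular ATP, by CellTiter-Glo luminescence, defines viability. HCT-116 p53RE-bla cells, 4,000 per well, were compound-treated in the presence of rat liver microsomes and NADPH for 16 h at 37 C.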
Test [8] deals with 5-hydroxytryptamine receptor 2A (Homo sapiens) (UniProt P28223). Kind of test: 5-hydroxytryptamine receptor 2A (HTR2A) small molecule antagonists, cell-based qHTS assay (AID 1963586). Also: nearly all actives have a fitted effect of over 45% in size. Also: potency is read from the fitted curve at half-maximal effect. The gist of the method:
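Antagonist-mode intracellular calcium assay: DOI (4 nM) added after 5 min compound pre-incubation at room temperature to dye-loaded HTR2A-CHO cells. Fluorescence followed for 3 min, sampled every second.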

Test [9] has the same target. Kind of test: 5-hydroxytryptamine receptor 2A (HTR2A) small molecule agonists, cell-based qHTS assay (AID 1963587). Also: nearly all actives have a fitted effect of over 30% in size. Also: potency is read from the fitted curve at half-maximal effect. The essentials: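 Kinetic calcium-flux fluorescence (2 min, 1 sec intervals) after compound addition in agonist mode. HTR2A-CHO cells were cultured 18 h, then dye-loaded 1 h at 37 C.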
In test [10] the target is Muscarinic acetylcholine receptor M1 (Homo sapiens) (UniProt P11229). The test is described as follows: Cholinergic receptor muscarinic 1 (CHRM1) small molecule antagonists, cell-based qHTS assay (AID 1963588). Also: nearly all actives have a fitted effect of over 40% in size. The essentials: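 CHRM1-CHO calcium-flux assay, antagonist mode. Cells were seeded 18 h, dye-loaded 1 h at 37 C and given compound for 5 min at RT, then acetylcholine was added at 50nM. FDSS fluorescence was read 3 min; 15 concentrations, three runs.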
Chain of Muscarinic acetylcholine receptor M1 (Homo sapiens) (P11229 whole entry, looked up): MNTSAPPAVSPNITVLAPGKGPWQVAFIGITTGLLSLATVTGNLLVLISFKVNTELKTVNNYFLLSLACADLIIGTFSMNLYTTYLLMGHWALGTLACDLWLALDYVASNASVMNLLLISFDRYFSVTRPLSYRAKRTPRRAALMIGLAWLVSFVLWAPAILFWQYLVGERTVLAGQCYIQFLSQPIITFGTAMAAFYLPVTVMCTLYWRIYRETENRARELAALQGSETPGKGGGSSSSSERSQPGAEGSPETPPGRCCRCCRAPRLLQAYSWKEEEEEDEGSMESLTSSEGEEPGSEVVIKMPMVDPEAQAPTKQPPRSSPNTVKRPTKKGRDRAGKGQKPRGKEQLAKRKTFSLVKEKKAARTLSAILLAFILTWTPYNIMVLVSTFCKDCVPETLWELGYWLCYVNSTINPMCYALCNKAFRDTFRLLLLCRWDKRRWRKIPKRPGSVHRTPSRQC

Test [11] has the same target. The test is described as follows: Cholinergic receptor muscarinic 1 (CHRM1) small molecule agonists, cell-based qHTS assay (AID 1963589). Also: nearly all actives have a fitted effect of over 35% in size. The essentials:
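Agonist-mode qHTS in CHO cells stably carrying human muscarinic M1. Intracellular calcium is tracked by fluorescence every second after compound transfer; each compound runs at 15 concentrations in three independent runs.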

Test [12] concerns the target Beta-2 adrenergic receptor (Homo sapiens) (UniProt P07550). Kind of test: Adrenergic beta2 receptor (ADRB2) small molecule antagonists, cell-based qHTS assay (AID 1963592). Also: series mostly up to about 92 µM; nearly all actives have a fitted effect of over 50% in size. The essentials:
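Cells (CHO, stable ADRB2 overexpression) incubated 18-20hr at 37C; compounds added from DMSO; agonist mix (1nM isoproterenol, 100uM IBMX, 25uM Ro-20-1724) added; 0.5hr RT; d2-cAMP and anti-cAMP-cryptate added; 1hr RT; 665/615 nm read.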

The target in test [13] is D(2) dopamine receptor (Homo sapiens) (UniProt P14416). Kind of test: Dopamine D2 receptor (DRD2) small molecule agonists, cell-based qHTS assay (AID 1963594). Also: nearly all actives have a fitted effect of over 35% in size. The gist of the method:
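cAMP accumulation in DRD2-HEK293 cells measured by HTRF after 1 h detection; compounds added 10 min before NKH477 (200nM […]) forskolin-analogue stimulation, 30 min at room temperature, with Ro20-1724 present at 0.1 mM final.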

The target is the same in test [14]. Kind of test: Dopamine D2 receptor (DRD2) small molecule antagonists, cell-based qHTS assay (AID 1963595; active = well fitted inhibition curve with a large enough effect in the signal ratio in the repeat runs, with a control signal flat; the % refers to the signal ratio; also: potency is read from the fitted curve at half-maximal effect). The gist of the method:
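DRD2-HEK293; 0.1 mM Ro20-1724; cpd 10 min RT; NKH477 200 nM + quinpirole 12 nM, 30 min RT; HTRF cAMP (cAMP-d2/anti-cAMP cryptate), 665/620 nm ratio after 1 h.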

Test [15] in a line: p53 small molecule agonists, cell-based qHTS assay: qHTS cell viability counter screen (AID 1963581). Also: nearly all actives have a fitted effect of over 45% in size. The essentials: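 Cells: HCT-116 with p53 response element-driven beta-lactamase. Treatment: 16 h, 37 C, compounds in DMSO. Read: CellTiter-Glo luminescence after 30 min RT.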
A short description of test [16]: p53 small molecule agonists, cell-based qHTS assay (AID 1963582; active = well fitted activation curve with a large enough effect in the signal ratio in the repeat runs, not every such curve was filed as active; the % refers to the signal ratio; also: potency is read from the fitted curve at half-maximal effect). The gist of the method: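 Quantitative HTS in p53RE-bla cells: after a 5 h settling period, compounds delivered in DMSO were left on cells for 16 h at 37 C, and reporter induction was measured as fluorescence following 2 h substrate loading.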
The nature of test [17]: cAMP Responsive Elements (CRE) small molecule agonists, cell-based qHTS assay (AID 1963590). The essentials:
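Agonist mode qHTS in CRE-bla HEK 293T cells: compounds dosed from DMSO for 3 h at 37 C/5% CO2, followed by LiveBLAzer B/G FRET substrate for 2 h at room temperature.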

Test [18] in a line: cAMP Responsive Elements (CRE) small molecule antagonists, cell-based qHTS assay (AID 1963591; active = well fitted inhibition curve with a large enough effect in the signal ratio in the repeat runs, not every such curve was filed as active; the % refers to the signal ratio). The essentials:
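Antagonist mode: test compounds are co-incubated with the adenylyl cyclase activator NKH477 (0.25 uM final) on CRE-bla HEK293T cells for 3 h at 37 °C, followed by LiveBLAzer substrate loading.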

In test [19] the target is Beta-2 adrenergic receptor (Homo sapiens) (UniProt P07550). Kind of test: Adrenergic beta2 receptor (ADRB2) small molecule agonists, cell-based qHTS assay (AID 1963593).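 Also: CHO cells stably overexpressing human ADRB2.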 The gist of the method:
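CHO cells stably over-expressing ADRB2 were plated overnight at 37C, then dosed with compounds plus a stimulation mix containing 100uM IBMX and 25uM Ro-20-1724 for 0.5hr at room temperature. cAMP was measured by HTRF competition, 1hr.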

“And” between values parts separate entries of the source, which are not always exact repeats. Equal values may be shown once. Inconclusive results are not listed. Some structures have more than one record in an assay (separate samples or runs), and their calls can disagree. The source made the active and inactive calls. Unless noted, calls follow the shape of the full dose curve.
% is scaled to controls: 0 for no effect and ±100 for the full control effect.

Chain of D(2) dopamine receptor (Homo sapiens) (P14416 whole entry, looked up): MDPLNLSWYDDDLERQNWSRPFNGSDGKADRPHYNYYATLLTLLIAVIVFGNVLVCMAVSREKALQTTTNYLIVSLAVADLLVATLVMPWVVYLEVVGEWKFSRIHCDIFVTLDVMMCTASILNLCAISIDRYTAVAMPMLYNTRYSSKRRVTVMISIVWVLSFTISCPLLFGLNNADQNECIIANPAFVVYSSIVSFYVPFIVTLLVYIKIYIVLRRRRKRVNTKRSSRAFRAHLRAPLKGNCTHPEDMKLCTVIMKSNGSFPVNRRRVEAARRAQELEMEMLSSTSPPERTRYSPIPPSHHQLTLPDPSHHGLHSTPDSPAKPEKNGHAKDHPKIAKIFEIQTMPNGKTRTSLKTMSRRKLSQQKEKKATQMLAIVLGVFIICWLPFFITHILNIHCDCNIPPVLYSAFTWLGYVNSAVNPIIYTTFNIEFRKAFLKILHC
Chain of Gonadotropin-releasing hormone receptor (Homo sapiens) (P30968 whole entry, looked up): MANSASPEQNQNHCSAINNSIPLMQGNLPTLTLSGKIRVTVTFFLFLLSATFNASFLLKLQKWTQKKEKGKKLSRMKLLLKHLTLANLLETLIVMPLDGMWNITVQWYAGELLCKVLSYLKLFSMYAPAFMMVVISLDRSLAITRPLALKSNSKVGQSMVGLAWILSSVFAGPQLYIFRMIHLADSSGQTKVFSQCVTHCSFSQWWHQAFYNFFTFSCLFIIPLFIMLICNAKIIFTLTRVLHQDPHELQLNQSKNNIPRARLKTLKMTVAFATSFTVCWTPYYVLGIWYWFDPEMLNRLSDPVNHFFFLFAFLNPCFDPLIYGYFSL
Chain of KiSS-1 receptor (Homo sapiens) (Q969F8 whole entry, looked up): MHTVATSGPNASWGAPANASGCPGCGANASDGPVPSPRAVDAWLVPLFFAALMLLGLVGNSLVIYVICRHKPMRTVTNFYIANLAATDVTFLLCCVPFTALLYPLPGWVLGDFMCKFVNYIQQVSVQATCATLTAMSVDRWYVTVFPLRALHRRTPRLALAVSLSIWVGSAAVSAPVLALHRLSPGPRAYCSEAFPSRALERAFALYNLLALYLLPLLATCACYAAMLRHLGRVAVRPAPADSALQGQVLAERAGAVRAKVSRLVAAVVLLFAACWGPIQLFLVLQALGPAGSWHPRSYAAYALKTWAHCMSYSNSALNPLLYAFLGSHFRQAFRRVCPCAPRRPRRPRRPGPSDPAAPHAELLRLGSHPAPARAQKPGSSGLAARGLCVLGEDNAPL
Chain of Beta-2 adrenergic receptor (Homo sapiens) (P07550 whole entry, looked up): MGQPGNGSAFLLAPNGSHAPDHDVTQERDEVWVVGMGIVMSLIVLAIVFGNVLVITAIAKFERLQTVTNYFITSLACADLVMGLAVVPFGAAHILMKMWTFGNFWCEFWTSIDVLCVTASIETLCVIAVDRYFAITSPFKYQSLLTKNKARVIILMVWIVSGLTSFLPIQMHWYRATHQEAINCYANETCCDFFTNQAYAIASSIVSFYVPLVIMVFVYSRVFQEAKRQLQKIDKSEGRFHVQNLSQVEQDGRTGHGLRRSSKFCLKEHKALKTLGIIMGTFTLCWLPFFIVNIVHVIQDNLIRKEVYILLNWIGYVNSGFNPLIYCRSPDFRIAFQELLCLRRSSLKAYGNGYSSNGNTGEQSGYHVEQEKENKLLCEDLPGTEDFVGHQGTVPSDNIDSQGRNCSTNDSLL
Chain of 5-hydroxytryptamine receptor 2A (Homo sapiens) (P28223 whole entry, looked up): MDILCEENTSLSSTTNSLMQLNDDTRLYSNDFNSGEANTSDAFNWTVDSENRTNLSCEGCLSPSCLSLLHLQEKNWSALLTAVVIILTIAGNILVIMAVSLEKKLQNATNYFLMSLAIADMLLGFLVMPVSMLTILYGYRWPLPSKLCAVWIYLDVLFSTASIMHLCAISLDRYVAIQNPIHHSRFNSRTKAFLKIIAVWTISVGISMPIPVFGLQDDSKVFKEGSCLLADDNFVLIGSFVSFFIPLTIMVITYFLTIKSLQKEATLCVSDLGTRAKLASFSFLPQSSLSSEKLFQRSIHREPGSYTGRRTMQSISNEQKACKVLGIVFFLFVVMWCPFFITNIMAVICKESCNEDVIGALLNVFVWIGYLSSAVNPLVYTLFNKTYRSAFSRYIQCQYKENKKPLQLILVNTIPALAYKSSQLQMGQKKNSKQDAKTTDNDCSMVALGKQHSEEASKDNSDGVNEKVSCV

Take `O=C(Nc1ccc([N+](=O)[O-])cc1Cl)c1cc(Cl)ccc1O`: the Potency in [1] was 1.93 µM (active) and 291 nM (active); in test [2], 34.4 µM (active) and 41.1 nM (active). Moreover, the Potency entry in test [3], in test [4], in test [5], in test [6], in [7] and in test [8] was “inactive” in each case. The Potency entry in test [9], in test [11], in [13] and in test [14] was “inactive” in each case. Moreover, the activity, negative = inhibition in test [10] is -9.19% [at 12.6 µM] (inactive). Further, the activity change, negative = inhibition in [12] is -7.38% [at 19 µM] (inactive).

For `Cc1ccc(C(C)NC(=O)[C@@H](NC(=O)OC(C)C)C(C)C)cc1` (some centres undefined), the Potency entry in test [1], in [2], in test [3], in test [4], in [5] and in [6] was “inactive” each time. For the same molecule, the Potency result in test [7], in [15], in [16], in test [8], in test [9] and in test [10] was “inactive” throughout. Besides, the Potency result in [11], in test [17], in test [12] and in test [13] was “inactive” each time.

As to `CCCCOCCOCCOCCCC`, the Potency result in test [1], in test [2], in test [3], in test [4], in test [6] and in test [7] was “inactive” each time. The Potency entry in test [15], in test [16], in test [8], in [9], in test [10] and in test [11] was “inactive” each time. Also, the Potency entry in test [17], in [18], in [12], in test [19], in test [13] and in test [14] was “inactive” each time.

For the molecule `COc1cc2c(Nc3ccc(Br)cc3F)ncnc2cc1OCC1CCN(C)CC1`, the Potency result in test [1], in test [2], in test [3], in [4], in test [5] and in [7] was “inactive” each time. Further, the Potency result in test [15], in test [8], in test [9], in test [10], in test [11] and in [17] was “inactive” each time. The Potency result in test [18], in test [13] and in test [14] was “inactive” throughout.

As to `CCN1CCC[C@H]1CNC(=O)c1c(O)c(Cl)cc(Cl)c1OC`, the Potency result in test [1], in [2], in [3], in test [4], in test [5] and in [6] was “inactive” each time. Also, the Potency entry in test [7], in test [15], in test [16], in [9], in test [10] and in test [11] was “inactive” in each case. Moreover, the Potency entry in [17], in test [18] and in test [13] was “inactive” throughout. Moreover, the Potency in test [8] is 18.3 µM (active).

For `O=Nc1ccc(Nc2ccccc2)cc1`, the Potency in test [1] was 27.4 µM (active); in [2] it was 9.74 µM (active) and 24.3 µM (active); in test [6], “inactive and 36.3 µM (active)”; in test [7] it was 40.8 µM (active); in [16], 43.4 µM (active); in [8], 844 nM (active) and 5.3 µM (active). For the same molecule, the Potency in test [9] was 0.391 µM (active); in [14], 54.5 µM (active). Moreover, the Potency result in test [3], in test [4], in test [5], in test [15], in test [10] and in test [11] was “inactive” in each case. Besides, in test [13], the Potency entry is “inactive”.

Consider `CCOC(=O)CCC(C)=O`, for which the Potency result in [1], in test [2], in [3], in test [4], in test [5] and in [6] was “inactive” in each case. Moreover, the Potency entry in [7], in test [15], in [16], in test [8], in test [10] and in test [11] was “inactive” in each case. For the same molecule, the Potency result in [17], in test [18], in test [12], in test [13] and in test [14] was “inactive” throughout.

In the case of `CC1CC(=O)CC(C)(C)C1` (centres undefined), the Potency entry in test [1], in test [2], in test [3], in test [4], in [5] and in test [6] was “inactive” each time. Besides, the Potency entry in [7], in test [15], in [16], in test [8], in test [9] and in test [10] was “inactive” throughout. Further, the Potency entry in [11], in test [17], in test [18], in test [12], in [19] and in test [14] was “inactive” throughout.
